The panel holds about 83,000 compounds, 20% with a hit somewhere; the sample as a whole holds those more often.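 48-hour exposure, single concentration, 96-well plates; percent growth endpoint where 0 means no net growth. Active: below 10.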 A number with no mark means an inactive call. Active and inactive are the calls of the source.

We go through 40 compounds from PubChem BioAssay (NCI).

This test has as its system OVCAR-5 ovarian. The test can be described thus: NCI-60 one-dose screen, 48 h (100 = growth as untreated, 0 = no growth, -100 = all killed). The settings on record: 10 µM unless noted. The procedure: Growth inhibition of the OVCAR-5 human tumor cell line is measured as a screen for anti-cancer activity. Cells are grown in 96 well plates and exposed to the test compound for 48 hours. Compounds are tested at a single concentration, which is 10^-5 M for most compounds. The reported endpoint is percent growth (GI% or GIPRCNT), where numbers from 0 - 100% represent growth inhibition, and numbers from -100% - 0 represent cell death. For example, a value of 40 represents 60% growth inhibition. A value of 0 means no net growth occurred over the course of the experiment. A value of -40 indicates 40% of cells at the beginning of the experiment died by the end of the experiment. A value of -100 means all cells are dead at the end of the experiment.
NCI-60 Human Tumor Cell Lines Screen was performed using the standard one-dose NCI protocol, which is described in more detail at https://dtp.cancer.gov/discovery_development/nci-60/default.htm.
Compounds with GIPRCNT values below 10 were considered active. Activity score was based on GIPRCNT using the following formula: […]
Score is 0 for GIPRCNT values of 100 or above, 50 for GIPRCNT values of 0, and 100 for GIPRCNT values of -100.
Take `Fc1ccc(-c2ccnc3nc(-c4ccncc4)nn23)cc1`: the growth is 100%.

Consider `Nc1n[nH]c2ccc([C@@H]3Nc4c(F)cc5[nH]ncc5c4[C@H]4C5CCC(C5)[C@@H]34)cc12` (stereo not given in full), for which the growth was 30.8%.

For `Fc1cnccc1-c1nc2ccc3[nH]ncc3c2c2c1CCCC2`, the growth was 45.2%.

With `NC(=S)N/N=C(/c1cccs1)C1CC1`, the growth was 90.9%.

`COc1ccc2[nH]c(O)c(/C=c3/ccc4c(c3)N=C(c3ccc(C(F)(F)F)cc3)N=4)c2c1`: the growth is 113%.

Turning to `COc1ccc(/C=c2\c(=O)n(-c3ccccc3)c3nn4c(n23)=NNC42CCCCC2)cc1`, the growth is 113%.

Regarding `COc1ccc(/C=C(/C(=O)N2CCN(c3ccccc3)CC2)c2cc(OC)c(OC)c(OC)c2)cc1O`, the growth was 51.2%.

As to `COc1ccc([C@@H]2[C@@H](Oc3ccccc3)C(=O)N2c2cc(OC)c(OC)c(OC)c2)cc1F`, the growth is 19.8%.

For `OC(c1cc2cc(Cl)ccc2c2cc(C(F)(F)F)ccc12)C1CCCCN1` (stereo not given), the growth is -77.8% (active).

On to `CCCCNCCC(O)c1cc2ccc(C(F)(F)F)cc2c2cc(C(F)(F)F)ccc12` (stereo not given), for which the growth was -79.9% (active).

Turning to `CCSc1ccc([C@@H]2[C@@H](O)C(=O)N2c2cc(OC)c(OC)c(OC)c2)cc1`, the growth is 54.8%.

For `NC(N)=N/N=C\c1ccc(OCc2ccccc2)cc1`, the growth is 82.8%.

Regarding `O=c1[nH]c2cc(Cl)c(Cl)cc2o1`, the growth is 113%.

On to `C=CCOc1c(Br)cc(Br)cc1Br`, for which the growth is 76.2%.

Consider `COc1ccc(C2C3=C(COC3=O)N(CCO)c3cc(OC)c(OC)cc32)cc1` (stereo not given), for which the growth was 104%.

As for `COc1cc(-c2nc(-c3nc4cc(C(=O)c5ccccc5)ccc4[nH]3)cc3c2[nH]c2ccccc23)cc(OC)c1OC`, the growth was 103%.

For the compound `O=C(C(=O)c1cccnc1)c1cccnc1`, the growth was 100%.

For the compound `O=c1[nH]cnc2nc[nH]c12`, the growth was 98.5%.

As for `Cc1cc(C)cc(Nc2cc(C)nc3nc(C(F)(F)F)nn23)c1`, the growth is 63.3%.

`COc1ccc(C(=O)c2cc(C)c(OC)c(C)c2)cc1OC(=O)CCl`: the growth is 39.6%.

Consider `CN(C)c1ccc(Nc2c3ccccc3nc3ccccc23)cc1`, for which the growth is 43.7%.

Regarding `C=C(CN1CC=CCC1)[C@@H]1CC[C@]2(C(=O)OC)CC[C@]3(C)[C@H](CC[C@@H]4[C@@]5(C)CC[C@H](OC(C)=O)C(C)(C)[C@@H]5CC[C@]43C)[C@@H]12`, the growth was 118%.

`Cc1cc(C)cc(CCCCCCCCCCCCCCCCCC(=O)O)c1`: the growth is 103%.

As for `CCOC(=O)c1ccc(NCCC(=O)O)cc1`, the growth is 110%.

In the case of `CCOC(=O)c1sc2nc(-c3cc4ccccc4o3)cc(-c3ccc(Cl)cc3)c2c1N`, the growth was 112%.

As to `COc1ccccc1NC(=O)OCC12COCN1COC2`, the growth is 96.4%.

With `O=C(CS)OCC(COC(=O)CS)(COC(=O)CS)COC(=O)CS`, the growth is 104%.

With `O=C(Oc1c(Cl)c(Cl)c(Cl)c(Cl)c1Cl)C1CCCN1C(=O)OCc1ccccc1` (stereo not given), the growth is 94.9%.

For `CC1=NOCC(=O)N1`, the growth is 95.3%.

In the case of `O=[N+]([O-])c1cc(F)c2cccnc2c1O`, the growth was 105%.

For `C=C(C)c1ccc(/C=N/NC(N)=S)cc1`, the growth is 120%.

Turning to `Cc1cc(C)c([O-])c(CN(C)CCN(C)Cc2cc(C)cc(C)c2[O-])c1.O=C([O-])c1cccc(C(=O)[O-])n1.[Ti+4]`, the growth is 22.1%.

As for `CC(C)NC(=O)OCC#CCOC(=O)NC(C)C`, the growth was 110%.

As for `CCN(CC)c1ccc2nc3c4ccccc4c(=O)cc-3n(-c3ccccc3)c2c1`, the growth is 10.7%.

For `NC(=O)c1noc(C(=O)c2ccccc2)c1N`, the growth is 100%.

For the compound `CCc1oc2ccccc2c1C(=O)c1cc(I)c(O)c(I)c1`, the growth was 86.5%.

On to `O=C(NNC(=S)Nc1ccccc1)c1ccc(Nc2ncnc3c2cnn3-c2cccc(Br)c2)cc1`, for which the growth is 105%.

In the case of `CC(=O)Nc1nonc1-c1nc2ccccc2n1Cc1ccc(C(C)(C)C)cc1`, the growth was 93.5%.

`COC(=O)C(C)NC1=C(Cl)C(=O)C(NC(C)C(=O)OC)=C(Cl)C1=O` (stereo not given): the growth was 111%.

Consider `O=C(Nc1cccc(Cl)c1)Nc1cc(C(F)(F)F)ccc1Cl`, for which the growth is 44.2%.
